The whole screen tested about 1,000 compounds, of which about 230 (23%) were called active. About 1% were inconclusive and are not listed. No rule for the calls is given here. This is one part of the list. Measured potencies and affinities stand elsewhere.
What follows are compounds tested against Long-chain-fatty-acid--AMP ligase FadD28 (Mycobacterium tuberculosis (strain ATCC 25618 / H37Rv)) (UniProt P9WQ59) (assay: inhibitors of FadD28 bisubstrate probe binding, dose response, biochemical, fluorescence polarization, cherry-pick (AID 624273)). Conditions: series mostly up to 50 µM.
Sequence of Long-chain-fatty-acid--AMP ligase FadD28 (Mycobacterium tuberculosis (strain ATCC 25618 / H37Rv)) (P9WQ59 whole entry, looked up): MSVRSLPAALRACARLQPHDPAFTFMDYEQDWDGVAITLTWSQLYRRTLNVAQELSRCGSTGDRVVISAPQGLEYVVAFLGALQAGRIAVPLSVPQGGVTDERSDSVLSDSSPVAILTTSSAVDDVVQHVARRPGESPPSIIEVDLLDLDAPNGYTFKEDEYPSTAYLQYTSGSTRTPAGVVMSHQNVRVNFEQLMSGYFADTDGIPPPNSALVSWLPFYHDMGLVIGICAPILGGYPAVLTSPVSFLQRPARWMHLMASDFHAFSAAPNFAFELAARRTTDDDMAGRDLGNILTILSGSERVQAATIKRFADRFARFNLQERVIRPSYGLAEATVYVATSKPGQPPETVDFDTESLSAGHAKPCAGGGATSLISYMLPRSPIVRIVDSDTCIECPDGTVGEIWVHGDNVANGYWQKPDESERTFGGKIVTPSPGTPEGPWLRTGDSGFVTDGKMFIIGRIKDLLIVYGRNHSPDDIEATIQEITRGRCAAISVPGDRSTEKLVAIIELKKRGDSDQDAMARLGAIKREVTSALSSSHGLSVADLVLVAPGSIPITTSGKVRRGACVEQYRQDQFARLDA
For COc1cccc(OCc2cc(C(=O)N(C)CCOc3ccc(C)cc3)no2)c1, the outcome was “inactive”. CC(C)=NOc1cc(NC(=O)CCl)cc([N+](=O)[O-])c1 was tested, and the outcome was “inactive”. In the case of C/C(=N\NC(=O)COc1ccccc1)c1ccc(O)cc1, the outcome is reported as “inactive”. Nc1nnnn1/N=C/c1cc(Cl)cc(Cl)c1O was tested, and the outcome was “inactive”. In the case of O=C(O)Cn1c2ccccc2c2n[nH]c(=S)nc21, the outcome is reported as “inactive”. With CCOC(=O)c1cc(NC(=O)c2ccc(Cl)cc2)c(=O)n2c1oc1ccc(Cl)cc12 the outcome was “inactive”. In the case of S=c1nc[nH]c2c1sc1nc(-c3ccccc3)c3c(c12)CCCC3, the outcome is reported as “inactive”. With CCn1c(SCC(=O)Nc2ccc(N3CCOCC3)cc2)nnc1-c1ccncc1 the outcome was “inactive”. For Cc1ccc(C)c(NS(=O)(=O)c2ccc(NC(=O)CSc3ccc(Cl)cc3)cc2)c1, the outcome was “inactive”. In the case of Cc1ccc(OCc2nc(-c3ccccn3)no2)cc1, the outcome is reported as “inactive”. COc1ccc(CCNC(=O)c2ccc(NS(=O)(=O)c3ccc4[nH]c(=O)[nH]c4c3)cc2)cc1 was tested, and the outcome was “inactive”. With COc1ccc(CCNC(=O)c2ccccc2NS(=O)(=O)c2c(F)cccc2F)cc1 the outcome was “inactive”. With CCC(C)(C)NC(=O)CN(C(=O)CCC(=O)Nc1nccs1)c1ccc2c(c1)OCO2 the outcome was “inactive”. COc1ccc(COc2ccc3c(C)cc(=O)oc3c2)cc1 was tested, and the outcome was “inactive”. With Cc1ccc(S(=O)(=O)N(C)CC(=O)OCC(=O)NC(=O)Nc2ccc3c(c2)OCCO3)cc1 the outcome was “inactive”. With CCOC(=O)c1ccc(NC(=O)c2nc[nH]c2C(=O)N(CC)CC)cc1 the outcome was “inactive”. COc1ccc(S(=O)(=O)N2CCC(C(=O)NCCC(=O)NCc3ccncc3)CC2)cc1 was tested, and the outcome was “inactive”. In the case of O=C(NC(Cc1ccccc1)C(=O)O)C1CCN(S(=O)(=O)c2ccccc2C(F)(F)F)CC1 (stereo unspecified), the outcome is reported as “inactive”. With Cc1ccc(C)c(NC(=O)C(CC(=O)O)Cc2ccccc2)c1 (stereo unspecified) the outcome was “inactive”. With COC(=O)[C@H](Cc1ccccc1)NC(=O)NCc1ccc(C)cc1 the outcome was “inactive”. O=C(NCc1ccc(F)cc1)C(Cc1ccccc1)NS(=O)(=O)c1cccs1 (stereo unspecified) was tested, and the outcome was “inactive”. With C[C@H](CO)N1C[C@H](C)[C@H](CN(C)S(=O)(=O)c2cn(C)cn2)Oc2ccc(NC(=O)Nc3ccc(C(F)(F)F)cc3)cc2CC1=O the outcome was “inactive”. In the case of NC(Cc1ccccc1)c1nn[nH]n1 (stereo unspecified), the outcome is reported as “inactive”. For CN1CCN(NC(=O)c2ccc(S(=O)(=O)N3CCCCCC3)cc2)CC1, the outcome was “inactive”. With O=C(O)c1cc2ccccc2cc1Nc1ccccc1 the outcome was “inactive”. With CC(=O)c1ccc(Oc2cc(-c3ccccc3)nc(-c3ccccc3)n2)cc1 the outcome was “inactive”. With CCN(CC)CCCn1c(=S)[nH]c2cc(Cl)ccc2c1=O the outcome was “inactive”. For COC1=CC(=O)OC(CCc2ccc3c(c2)OCO3)C1 (stereo unspecified), the outcome was “inactive”. In the case of Cc1ccc(C(=O)n2nc(C#N)c(C#N)c2N)cc1, the outcome is reported as “inactive”. In the case of CC(=O)N1CCN(c2ccc(NC(=O)c3ccc(C(C)(C)C)cc3)cc2)CC1, the outcome is reported as “inactive”. With N#Cc1ccc(OCC(=O)OCC(=O)Nc2ccc(N3CCOCC3)cc2)cc1 the outcome was “inactive”. In the case of O=C(Sc1ccc(Cl)cc1)c1ccccn1, the outcome is reported as “inactive”. With O=[N+]([O-])c1ccc(N2CCCCCC2)c2nonc12 the outcome was “inactive”. With Cn1c(N)c(S(=O)(=O)N2CCN(c3ccccc3Cl)CC2)c(=O)n(C)c1=O the outcome was “inactive”. With CCc1c(C)sc(NC(=O)C2CC2c2ccccc2)c1C(N)=O (stereo unspecified) the outcome was “inactive”. In the case of O=C(/C=C/c1ccc([N+](=O)[O-])cc1)/C=C/c1ccco1, the outcome is reported as “inactive”. With Cc1c(C(=O)C(=O)N2c3ccccc3CC2C)c2ccccc2n1C (stereo unspecified) the outcome was “inactive”. In the case of C=CCn1c(C)csc1=Nc1ccc(C(C)=O)cc1, the outcome is reported as “inactive”. With O=C(c1cccc(S(=O)(=O)N2CCN(c3ccccc3)CC2)c1)N1CCCCCCC1 the outcome was “inactive”. With Cc1ccccc1-c1nnc(-c2cccc3ccccc23)o1 the outcome was “inactive”. In the case of COc1ccc(C)cc1NC(=O)CSc1nnc(-c2ccc(Br)cc2)o1, the outcome is reported as “inactive”. For CCc1cccc(NC(=O)COC(=O)/C=C/c2cccs2)c1, the outcome was “inactive”. In the case of COc1ccc(C(=O)c2ccsc2N)cc1, the outcome is reported as “inactive”. With Cc1ccc(OCCCN2CCOCC2)cc1 the outcome was “inactive”. Cc1ccc(S(=O)(=O)/N=C2\C=C(Nc3ccc(O)cc3)C(=O)c3ccccc32)cc1 was tested, and the outcome was “inactive”. With O=C(COC(=O)c1cc(S(=O)(=O)Nc2ccccc2Cl)ccc1O)Nc1nc2ccccc2s1 the outcome was “inactive”. CCc1nnc(NC(=O)CSc2ncnc3c2oc2ccccc23)s1 was tested, and the outcome was “inactive”. For O=C(COC(=O)c1ccc(NS(=O)(=O)c2cccs2)cc1O)Nc1nc2ccccc2s1, the outcome was “inactive”. For O=C(CSc1nnc(Cc2ccccc2)n1-c1ccccc1)NNC(=O)Cc1ccccc1, the outcome was “inactive”. For O=C(NCC(c1cccs1)N1CCOCC1)c1cc2ccccc2oc1=O (stereo unspecified), the outcome was “inactive”. For O=c1c2c3c(sc2nc2n1CCC2)CCCC3, the outcome was “inactive”. CCc1cccc2c(C(=O)CN3C(=O)NC(C)(c4cccc5ccccc45)C3=O)c[nH]c12 (stereo unspecified) was tested, and the outcome was “inactive”. With CC(C)C(NC(=O)c1ccc2c(c1)OCO2)C(=O)N/N=C/c1cccs1 (stereo unspecified) the outcome was “inactive”. NC(Cc1ccc(C(F)(F)F)cc1)c1csc(NC(=O)Nc2ccccc2)n1 (stereo unspecified) was tested, and the outcome was “inactive”. With CCN=c1scc(-c2ccco2)n1/N=C/c1ccc(OC)c(O)c1 the outcome was “inactive”. In the case of Oc1ccccc1/C=N/n1c2ccccc2c2ccccc21, the outcome is reported as “inactive”. With Oc1ccc(/C=N/N(Cc2ccccc2)c2ccccc2)c(O)c1O the outcome was “inactive”. For CN=c1scc(-c2ccco2)n1/N=C/c1ccc(O)c(O)c1, the outcome was “inactive”. In the case of CCOC(=O)c1c(-c2ccc(C)s2)csc1NC(=O)c1cccs1, the outcome is reported as “inactive”. CCOc1ccccc1NC(=O)CSc1nnc(-c2ccncc2)o1 was tested, and the outcome was “inactive”. In the case of CCOc1ccc(C(=O)Nc2cc(-c3nc4ccccc4[nH]3)ccc2C)cc1[N+](=O)[O-], the outcome is reported as “inactive”. In the case of CC(C)NCC(=O)Nc1c2c(nc3ccccc13)CCC2, the outcome is reported as “inactive”. O=c1[nH]nc(-c2ccccc2)cc1-c1ccccc1 was tested, and the outcome was “inactive”. For COc1ccccc1CN1CCCC(C(=O)N2CCCCC2)C1 (stereo unspecified), the outcome was “inactive”. In the case of COc1cccc(/C=N/Nc2nc(C)cc(=O)[nH]2)c1OC, the outcome is reported as “inactive”. For CCOC(=O)C1=C(C)NC(C)=C(C(=O)OCC)C1c1sccc1C, the outcome was “inactive”. For CCOc1ccc(-n2c(=O)c3sccc3n(CC(=O)Nc3cccc(OC)c3)c2=O)cc1, the outcome was “inactive”. In the case of COc1cccc(CN(C)C(=S)Nc2ccc(C)c(C)c2)c1, the outcome is reported as “inactive”. For Nc1ccc(NC(=O)NC2CCCCC2)cc1[N+](=O)[O-], the outcome was “inactive”. With O=C(Nc1cccc(F)c1)NC1CCCCCCC1 the outcome was “inactive”. For N=c1n(Cc2ccccc2)c2ccccc2n1CC(O)c1ccco1 (stereo unspecified), the outcome was “inactive”. With CC(=O)Nc1ccc(OC(F)(F)C(F)F)c(NC(C)=O)c1 the outcome was “inactive”. For CCn1ncc(NC(=S)NCCc2ccccc2)c1C(N)=O, the outcome was “inactive”. In the case of CC(C)CC(=O)Nc1nnc(S(=O)(=O)N(C)c2ccc(Cl)cc2)s1, the outcome is reported as “inactive”. COc1ccc(/C=N/n2c(SC)nnc(C(C)(C)C)c2=O)cc1OC was tested, and the outcome was “inactive”. With COc1ccc(/C=N/NC(=O)CN(C2=NS(=O)(=O)c3ccccc32)c2ccccc2)cc1OC the outcome was “inactive”. With c1ccc(-c2nnc(N3CCCC3)nc2-c2ccccc2)cc1 the outcome was “inactive”. For CC(O)(c1cccnc1)c1nc(-c2cccc(C(F)(F)F)c2)cs1 (stereo unspecified), the outcome was “inactive”. In the case of CCN(CC)S(=O)(=O)c1cccc(C(=O)NCCCN2CCOCC2)c1, the outcome is reported as “inactive”. With COc1ccc(CCNC(=O)c2ccc(Cl)c(S(=O)(=O)N(C)c3ccccc3)c2)cc1 the outcome was “inactive”. With O=C(NCCc1c[nH]c2ccccc12)/C(=C/c1ccco1)NC(=O)c1ccco1 the outcome was “inactive”. For Cc1ccc(C(=O)OCC(=O)c2ccc(Br)cc2)cc1S(=O)(=O)N1CCOCC1, the outcome was “inactive”. With O=C(COC(=O)c1ccc(Cl)c(S(=O)(=O)N2CCCCCC2)c1)Nc1ccccc1 the outcome was “inactive”. COc1ccc(CC(=O)Nc2nnc(SCc3ccccc3)s2)cc1S(=O)(=O)N1CCOCC1 was tested, and the outcome was “inactive”. For Cc1oc(/C=N/NS(=O)(=O)c2ccccc2)cc1Br, the outcome was “inactive”. Cc1sc(-n2c(C)cc(/C=C3\SC(=S)NC3=O)c2C)c(C#N)c1C was tested, and the outcome was “inactive”. With O=C1C2ON(c3ccccc3)C(c3ccccn3)C2C(=O)N1c1ccc(Br)cc1 (stereo unspecified) the outcome was “inactive”. Cn1nnnc1NCc1cccc(Cl)c1 was tested, and the outcome was “inactive”. In the case of Cc1nnc(NC(=O)c2sc3nc(-c4cccs4)cc(C(F)(F)F)c3c2N)s1, the outcome is reported as “inactive”. For COc1ccccc1NC(=O)CSCC(=O)N1c2ccccc2CCc2ccccc21, the outcome was “inactive”. O=C(Cn1cnc2c(oc3nc4c(cc32)CCCC4)c1=O)Nc1cccc(Cl)c1 was tested, and the outcome was “inactive”. With N#Cc1ccccc1NC(=O)c1cc(=O)c2ccccc2o1 the outcome was “inactive”. For NC(Cc1ccc(Cl)cc1)c1csc(NC(=O)Nc2ccccc2)n1 (stereo unspecified), the outcome was “inactive”. With Nc1ccc(C(CC(=O)O)n2cccc2)cc1 (stereo unspecified) the outcome was “inactive”. In the case of Cc1ccc(Cn2nnc3c(=O)[nH]c(C4CCN(S(=O)(=O)Cc5ccccc5)CC4)nc32)cc1, the outcome is reported as “inactive”. With COc1cc(/C=C2/C(=O)NN(c3cccc(Cl)c3)C2=O)cc(OC)c1O the outcome was “inactive”. For COc1cc(/C=C2/C(=O)NN(c3ccc(Cl)cc3)C2=O)ccc1OC(=O)c1ccco1, the outcome was “inactive”. With Cc1ccc(OCC(=O)NCCS(=O)(=O)N2CCN(c3ccccc3)CC2)cc1 the outcome was “inactive”. For Cc1cccc(NC(=O)c2cccc(S(=O)(=O)N3CCc4ccccc4C3)c2)n1, the outcome was “inactive”. For CCC(=O)c1ccc(OCC(=O)Nc2cccc(S(=O)(=O)N3CCCCCC3)c2)cc1, the outcome was “inactive”. In the case of CCc1cccc(NC(=O)Cn2c(=O)oc3cc(S(=O)(=O)N4CCOCC4)ccc32)c1, the outcome is reported as “inactive”. For COc1ccc(S(=O)(=O)N2CCCCC2)cc1NC(=O)CN1CCN(C(C)=O)CC1, the outcome was “inactive”. In the case of CN(CC(=O)N1CCc2ccccc21)S(=O)(=O)c1cccc2cccnc12, the outcome is reported as “inactive”. For Cc1ccc(S(=O)(=O)N(C)C)cc1NC(=O)C(C)[N+]12CCN(CC1)CC2 (stereo unspecified), the outcome was “inactive”. In the case of CC1CCCN(Cc2c(O)ccc3c(=O)c(-c4nc5ccccc5s4)c(N)oc23)C1 (stereo unspecified), the outcome is reported as “inactive”. For CN1C(=O)C2C=CC1C1C(=O)N(c3ccccc3)C(=O)C21 (stereo unspecified), the outcome was “inactive”.

From PubChem BioAssay AID624273 (Broad Institute, 2012)
